Data reported in PubChem BioAssay (NCI).
Compounds without any hit were thinned out: in the full panel of roughly 83,000, 20% have a hit.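 Note: values are percent growth. 100 is the growth of untreated cells, values between 100 and 0 indicate rising inhibition; between -100 and 0 indicates cell death.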 Calls of active or inactive are those of the source. Rule for the calls: active = growth percent below 10; inactive = the rest.

Columns and labels:
Experiment in all cases: NCI-60 one-dose screen, 48 h (100 = growth as untreated, 0 = no growth, -100 = all killed)
Conditions in all cases: 10 µM unless noted
NCI-H23 lung = test system: NCI-H23 lung
NCI-H226 lung = test system: NCI-H226 lung
NCI-H322M lung = test system: NCI-H322M lung
HOP-62 NSCLC = test system: HOP-62 NSCLC
NCI-H460 lung = test system: NCI-H460 lung
HOP-92 NSCLC = test system: HOP-92 NSCLC
NCI-H522 lung = test system: NCI-H522 lung
A549/ATCC NSCLC = test system: A549/ATCC NSCLC
786-0 renal = test system: 786-0 renal
COLO 205 colon = test system: COLO 205 colon

Measured: growth

CCOC(=O)c1ccc2c(c1)[n+](=O)c(C(C)=O)c(C(F)(F)F)n2[O-]
inactive: NCI-H226 lung 41.2% | NCI-H322M lung 94.4% | HOP-62 NSCLC 25.5% | A549/ATCC NSCLC 19.2% | 786-0 renal 11.4%
active: NCI-H23 lung -16.9% | NCI-H460 lung -50.7% | HOP-92 NSCLC -29.9% | NCI-H522 lung -83.8% | COLO 205 colon -78.3%

Cc1nc2ccccc2c(/C=C/c2ccc(Cl)cc2)c1C(=O)/C=C/c1ccccc1
active: HOP-62 NSCLC -36.7% | NCI-H460 lung -33% | NCI-H522 lung -13.3% | 786-0 renal 7.29% | COLO 205 colon -5.72%
inactive: NCI-H23 lung 22.2% | NCI-H226 lung 40.2% | NCI-H322M lung 41.2% | HOP-92 NSCLC 41.4% | A549/ATCC NSCLC 21.2%

C#Cc1ccc(NC(=O)Cc2ccc(/C=C/C(=O)c3nccn3C)cc2)cc1
inactive: NCI-H23 lung 40.4% | NCI-H226 lung 90.6% | NCI-H322M lung 57.6% | HOP-62 NSCLC 48.3% | NCI-H460 lung 22.6% | HOP-92 NSCLC 96.5% | NCI-H522 lung 68.1% | A549/ATCC NSCLC 74.6% | 786-0 renal 30% | COLO 205 colon 66%

O=C(Nc1ncc(Cc2ccc(Cl)cc2)s1)C1=NCCCCN1
inactive: NCI-H23 lung 99% | NCI-H226 lung 99.7% | NCI-H322M lung 94.9% | HOP-62 NSCLC 108% | NCI-H460 lung 106% | HOP-92 NSCLC 119% | NCI-H522 lung 82.1% | A549/ATCC NSCLC 109% | 786-0 renal 107% | COLO 205 colon 110%

O=C1/C(=C/c2cccc(Br)c2)COc2ccc(O)c(O)c21
active: HOP-62 NSCLC -30.8% | NCI-H460 lung 5.86% | HOP-92 NSCLC -41.1% | NCI-H522 lung -67.6% | 786-0 renal -86.9% | COLO 205 colon 6.56%
inactive: NCI-H23 lung 17% | NCI-H226 lung 83.4% | NCI-H322M lung 25.7% | A549/ATCC NSCLC 11.2%

CN(C)CCOc1nc2c3cc([N+](=O)[O-])ccc3nn2c2ccccc12
active: NCI-H460 lung 4.99%
inactive: NCI-H23 lung 36.7% | NCI-H226 lung 65.3% | NCI-H322M lung 59.6% | HOP-62 NSCLC 30.2% | HOP-92 NSCLC 57.3% | NCI-H522 lung 46.2% | A549/ATCC NSCLC 12.7% | 786-0 renal 22.7% | COLO 205 colon 33.9%

COc1ccc(C2CC(=O)Oc3c(OC)c4c(c(OC)c32)OCO4)cc1 (stereo not given)
inactive: NCI-H23 lung 98.1% | NCI-H226 lung 112% | NCI-H322M lung 90.1% | HOP-62 NSCLC 84.9% | NCI-H460 lung 107% | HOP-92 NSCLC 101% | NCI-H522 lung 85.7% | A549/ATCC NSCLC 97.6% | 786-0 renal 100% | COLO 205 colon 103%

C=CCNc1nc(O)c(/C=C2\C=Nc3ncccc32)s1
inactive: NCI-H226 lung 10.7% | NCI-H322M lung 10.2% | A549/ATCC NSCLC 13.2%
active: NCI-H23 lung 6.83% | HOP-62 NSCLC -10.8% | NCI-H460 lung 2.18% | HOP-92 NSCLC -1.86% | NCI-H522 lung -5.27% | 786-0 renal 4.4% | COLO 205 colon -20.1%

Cc1ccc(S(=O)(=O)c2nc(-c3ccccc3)oc2S(C)=O)cc1 (stereo not given)
active: HOP-92 NSCLC -51.8% | NCI-H522 lung -74.5% | 786-0 renal -64.5% | COLO 205 colon -79.3%
inactive: NCI-H23 lung 63.6% | NCI-H226 lung 62.6% | NCI-H322M lung 79.9% | HOP-62 NSCLC 78.5% | NCI-H460 lung 73.1% | A549/ATCC NSCLC 69.8%

CCN1CCN(c2nc(NNC(=O)c3ccc(OC)cc3)nc(N3CCN(C(c4ccccc4)c4ccccc4)CC3)n2)CC1
inactive: NCI-H23 lung 53.3% | NCI-H226 lung 71.9% | NCI-H322M lung 84.1% | HOP-62 NSCLC 83.6% | HOP-92 NSCLC 58.7% | NCI-H522 lung 85.3% | A549/ATCC NSCLC 64.4% | 786-0 renal 22.9%
active: NCI-H460 lung -6.88% | COLO 205 colon -8.98%

C#C[C@]1(O)CC[C@H]2[C@@H]3CC=C4c5sc(-c6cccc(C)c6)nc5CC[C@]4(C)[C@H]3CC[C@@]21C
inactive: NCI-H23 lung 73% | NCI-H226 lung 91.1% | NCI-H322M lung 66.1% | HOP-62 NSCLC 83.4% | NCI-H460 lung 76.6% | HOP-92 NSCLC 49.6% | NCI-H522 lung 70% | A549/ATCC NSCLC 75.4% | 786-0 renal 32.8% | COLO 205 colon 107%

C#Cc1c(I)n(C2OC(CO[Si](C)(C)C(C)(C)C)C3OC(C)(C)OC32)c(=O)[nH]c1=O (stereo not given)
inactive: NCI-H23 lung 85.7% | NCI-H226 lung 98.1% | NCI-H322M lung 113% | HOP-62 NSCLC 97% | NCI-H460 lung 114% | NCI-H522 lung 101% | A549/ATCC NSCLC 92.6% | 786-0 renal 93.9%
active: HOP-92 NSCLC -80.9% | COLO 205 colon -88.2%

Cc1cc(C(=O)Nc2cc(Nc3ncccc3-c3ncnc4nc[nH]c34)ccc2F)cc(C(C)(C)C#N)c1
active: HOP-92 NSCLC -13.4%
inactive: NCI-H23 lung 19.1% | NCI-H226 lung 39.9% | NCI-H322M lung 56.6% | HOP-62 NSCLC 48.5% | NCI-H460 lung 33.4% | NCI-H522 lung 53.7% | A549/ATCC NSCLC 48.7% | 786-0 renal 63.5% | COLO 205 colon 13.3%

COc1cc(C2CC(c3cccc(Nc4ccncc4)c3)=Nc3c(N)ncnc3N2)cc(OC)c1OC (stereo not given)
inactive: NCI-H23 lung 95.5% | NCI-H226 lung 89% | NCI-H322M lung 92.2% | HOP-62 NSCLC 86.7% | NCI-H460 lung 95.9% | HOP-92 NSCLC 76% | NCI-H522 lung 82.1% | A549/ATCC NSCLC 84% | 786-0 renal 95.9% | COLO 205 colon 96.6%

C=C(C)[C@@H]1CCC[C@]2(C(=O)OC)CC[C@]3(C)[C@@H](CC[C@@H]4[C@@]5(C)CCCNC(C)(C)[C@@H]5CC[C@]43C)[C@@H]12
inactive: NCI-H23 lung 96% | NCI-H226 lung 84.4% | NCI-H322M lung 79.6% | HOP-62 NSCLC 85.5% | NCI-H460 lung 94.4% | HOP-92 NSCLC 70.7% | NCI-H522 lung 91.8% | A549/ATCC NSCLC 91.9% | 786-0 renal 90.1% | COLO 205 colon 76.1%

Cc1ccc2c(c1)CC(O)CC1C(=O)N(CCO)CC(=O)N21 (stereo not given)
inactive: NCI-H23 lung 99.3% | NCI-H226 lung 95.9% | NCI-H322M lung 105% | HOP-62 NSCLC 101% | NCI-H460 lung 109% | HOP-92 NSCLC 124% | NCI-H522 lung 82.5% | A549/ATCC NSCLC 76.6% | 786-0 renal 104% | COLO 205 colon 110%

O=c1c(Cc2ccc(F)cc2)cc(-c2ccccc2)nn1C/C(=N/O)c1ccccc1
inactive: NCI-H23 lung 49% | NCI-H226 lung 57.1% | NCI-H322M lung 70% | HOP-62 NSCLC 62.7% | NCI-H460 lung 37.4% | HOP-92 NSCLC 42.6% | NCI-H522 lung 42.6% | A549/ATCC NSCLC 24.2% | 786-0 renal 69.2% | COLO 205 colon 47.9%

COc1ccc(Cn2cc(C(=O)N=Nc3c(O)[nH]c4ccc(Br)cc34)nn2)cc1
inactive: NCI-H23 lung 102% | NCI-H226 lung 97.5% | NCI-H322M lung 102% | HOP-62 NSCLC 111% | NCI-H460 lung 111% | HOP-92 NSCLC 114% | NCI-H522 lung 89.1% | A549/ATCC NSCLC 95.1% | 786-0 renal 99.6% | COLO 205 colon 115%

COc1cc(C)cc(-c2c(-c3cc(N4CC(O)C4)nc(-c4cccnc4)n3)cnn2C)c1
inactive: NCI-H23 lung 77.9% | NCI-H226 lung 91.5% | NCI-H322M lung 101% | HOP-62 NSCLC 111% | NCI-H460 lung 90.8% | HOP-92 NSCLC 74.7% | NCI-H522 lung 86.5% | A549/ATCC NSCLC 84.9% | 786-0 renal 81.6% | COLO 205 colon 104%

COc1ccc(/C=N\NC(=O)c2ccc3nc(-c4ccc(Cl)cc4)[nH]c3c2)cc1
inactive: NCI-H23 lung 41.6% | NCI-H226 lung 73.8% | NCI-H322M lung 55.9% | HOP-62 NSCLC 30.3% | HOP-92 NSCLC 36% | NCI-H522 lung 82.6% | A549/ATCC NSCLC 12% | COLO 205 colon 22.9%
active: NCI-H460 lung 5.91% | 786-0 renal 3.15%

COc1ccc(S(=O)(=O)N(C)c2oc(-c3ccc(Cl)cc3)nc2C#N)cc1
inactive: NCI-H23 lung 79.7% | NCI-H226 lung 94.9% | NCI-H322M lung 98.2% | HOP-62 NSCLC 82.7% | NCI-H460 lung 95.9% | HOP-92 NSCLC 77.2% | NCI-H522 lung 83% | A549/ATCC NSCLC 87.3% | 786-0 renal 98.2% | COLO 205 colon 97.9%

CC(=O)/C(Br)=C/c1ccc(Br)o1
active: 786-0 renal 5.9%
inactive: NCI-H23 lung 68.4% | NCI-H226 lung 85.4% | NCI-H322M lung 102% | HOP-62 NSCLC 137% | NCI-H460 lung 105% | HOP-92 NSCLC 33.8% | NCI-H522 lung 55.7% | A549/ATCC NSCLC 102% | COLO 205 colon 73.8%

Cc1c(CC(=O)Nc2ccccc2)nnn1-c1ccccc1
inactive: NCI-H23 lung 100% | NCI-H226 lung 109% | NCI-H322M lung 105% | HOP-62 NSCLC 108% | NCI-H460 lung 106% | HOP-92 NSCLC 108% | NCI-H522 lung 93.4% | A549/ATCC NSCLC 107% | 786-0 renal 107% | COLO 205 colon 112%

CCOc1ccc(-c2cc(C3(S(=O)(=O)c4ccc(C)cc4)CC=CC3)on2)cc1
inactive: NCI-H23 lung 73.2% | NCI-H226 lung 47.7% | NCI-H322M lung 96.4% | HOP-62 NSCLC 85.9% | NCI-H460 lung 91.1% | HOP-92 NSCLC 86.1% | NCI-H522 lung 70.6% | A549/ATCC NSCLC 92.8% | 786-0 renal 102% | COLO 205 colon 95.5%

O=C1CCC(C(=O)N/N=C/c2ccc([N+](=O)[O-])cc2)N1 (stereo not given)
inactive: NCI-H23 lung 98.6% | NCI-H226 lung 106% | NCI-H322M lung 102% | HOP-62 NSCLC 110% | NCI-H460 lung 101% | HOP-92 NSCLC 89.1% | NCI-H522 lung 96.1% | A549/ATCC NSCLC 102% | 786-0 renal 95.5% | COLO 205 colon 108%
